Several values for one entry are separate records, joined by “and”; a condition that tells them apart may be missing. Equal values may be shown once. Records with an inconclusive call do not appear. Activity calls are given as the source filed them. Unless noted, the limit is not given here; nearly all actives have AC50 up to about 26 µM.
What was measured:
[1] = growth inhibition of DIPG glioma cells, dose response, cell-based, SU-DIPG-XVII, MIPE5.0, CellTiter-Glo, qHTS (AID 1347060); conditions: SU-DIPG-XVII viability, CellTiter-Glo ATP luminescence;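 as to AC50: cells exposed to compound for 48 hours before viability readout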
[2] = growth inhibition of DIPG glioma cells, dose response, cell-based, SU-DIPG-IV, MIPE4.0, CellTiter-Glo, qHTS (AID 1347063; cut-off not given, nearly all actives have AC50 up to about 30 µM;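 also: compound exposure lasted 48 hours before the viability readout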); conditions: SU-DIPG-IV viability, CellTiter-Glo ATP luminescence
[3] = growth inhibition of DIPG glioma cells, dose response, cell-based, SU-DIPG-XIII, MIPE5.0, CellTiter-Glo, qHTS (AID 1347064; cut-off not given, nearly all actives have AC50 up to about 23 µM;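 as to AC50: cells exposed to compound for 48 hours before the viability read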); conditions: SU-DIPG-XIII viability, CellTiter-Glo ATP luminescence
[4] = viability loss in pontine glioma line – cell-based, SU-DIPG-XXV, MIPE5.0, CellTiter-Glo, qHTS, dose response (AID 1347065); conditions: CellTiter-Glo ATP luminescence;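 also: cells exposed to compound for 48 hours before ATP readout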
[5] = SU-DIPG-VI glioma cell viability, MIPE4.0 library, CellTiter-Glo luminescence, qHTS (AID 1347066; cut-off not given, nearly all actives have AC50 up to about 30 µM;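 also: cells exposed to compound for 48 hours before readout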); conditions: CellTiter-Glo ATP luminescence
[6] = JHH-DIPG-1 glioma cell viability, MIPE5.0 library, CellTiter-Glo luminescence, qHTS (AID 1347067); conditions: JHH-DIPG-1 glioma viability, CellTiter-Glo ATP luminescence;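 also: cells exposed to compound for 48 hours before readout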
[7] = SU-DIPG-XXV glioma cell viability, MIPE5.0 library, qHTS (AID 1347068; cut-off not given, nearly all actives have IC50 up to about 30 µM;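 as to IC50: cells exposed to compound for 48 hours before viability readout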)
[8] = sensitizers of A549 cells to miR-34 induction, primary screen, imaging, A549 dox-inducible miR-34, nuclei and caspase counts (AID 1347080;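 active = compounds whose cell count with miR-34 switched on is under 0.7 times the count with it off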); conditions: A549 miR-34 inducible, Hoechst nuclei count, 48 h
[9] = survival rescue of mitochondrial mutant cells in low glucose, primary screen, MELAS cybrids, Rieske KO mouse fibroblasts, CellTiter-Glo (AID 1508586;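 active = mean z-score across replicates of 1.96 or higher in either the MELAS or the Rieske mutant cell line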;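 also: z relative to plate mean and SD of compound and empty wells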)
[10] = biological target: NAD(+) hydrolase SARM1 (Homo sapiens) (UniProt Q6SZW1); experiment: SARM1 TIR NADase inhibitors, cell lysate, NAD-Glo luminescence (AID 1508614;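 active = compound whose remaining NAD level is above about 45 nM, limit read from the data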;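 also: higher remaining NAD means stronger inhibition of SARM1 NADase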); conditions: SAM-TIR HEK293T lysate NADase, at 1 µM, stronger effect = higher value
Chain of NAD(+) hydrolase SARM1 (Homo sapiens) (Q6SZW1 whole entry, looked up): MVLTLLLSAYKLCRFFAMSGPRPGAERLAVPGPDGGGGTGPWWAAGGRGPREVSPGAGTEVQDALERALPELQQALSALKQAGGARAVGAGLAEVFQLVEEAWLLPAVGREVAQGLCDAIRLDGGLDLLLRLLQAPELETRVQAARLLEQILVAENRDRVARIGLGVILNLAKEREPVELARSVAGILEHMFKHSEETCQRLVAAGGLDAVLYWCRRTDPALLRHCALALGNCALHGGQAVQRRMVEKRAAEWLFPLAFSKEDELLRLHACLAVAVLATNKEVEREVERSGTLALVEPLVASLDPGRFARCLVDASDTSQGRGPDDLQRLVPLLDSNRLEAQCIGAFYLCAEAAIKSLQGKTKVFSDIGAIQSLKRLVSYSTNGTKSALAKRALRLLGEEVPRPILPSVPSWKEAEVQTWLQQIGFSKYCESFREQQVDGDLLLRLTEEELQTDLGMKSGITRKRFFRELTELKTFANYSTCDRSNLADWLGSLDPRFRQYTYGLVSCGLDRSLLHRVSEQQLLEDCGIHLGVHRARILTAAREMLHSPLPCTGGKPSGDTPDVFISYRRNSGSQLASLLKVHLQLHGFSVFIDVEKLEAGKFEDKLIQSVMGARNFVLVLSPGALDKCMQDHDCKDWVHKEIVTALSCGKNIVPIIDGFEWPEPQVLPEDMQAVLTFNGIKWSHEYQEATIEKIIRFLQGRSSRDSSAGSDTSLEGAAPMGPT

[11] = growth inhibition of DIPG glioma cells, dose response, cell-based, JHH-DIPG-1, MIPE4.0, CellTiter-Glo, qHTS (AID 1347062; cut-off not given, nearly all actives have AC50 up to about 27 µM;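 as to AC50: cells exposed to compound for two days before readout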); conditions: JHH-DIPG-1 viability, CellTiter-Glo ATP luminescence
[12] = stronger effect = lower value, cell number ratio, induced over uninduced
[13] = measured here: relative caspase fold change +Dox/-Dox
[14] = measured here: total cells with miR-34 induction, stronger effect = lower value
[15] = measured here: total cells without miR-34 induction
[16] = MELAS cybrid survival, CellTiter-Glo 48 h, stronger effect = higher value
[17] = Rieske KO mouse fibroblast survival, CellTiter-Glo 72 h

CN1[C@@H]2CC(O)C[C@H]1[C@@H]1O[C@@H]12 (stereo partly specified)
active: AC50 [2] 16.6 µM | AC50 [5] 16.6 µM
8400 and 9480: cell count [8, 14]
inactive: outcome [1] | outcome [3] | outcome [4] | outcome [6] | outcome [7] | fold change [8, 12] 0.909 and 0.934 | z-score [9, 16] -0.234 and -0.344
-0.606 and 0.658: z-score [9, 17]
0.912 and 0.808: fold change [8, 13]
9240 and 10200: cell count [8, 15]

C[C@@H]1O[C@@H](O[C@@H]2C=C3CC[C@@H]4[C@H](CC[C@]5(C)[C@@H](c6ccc(=O)oc6)CC[C@]45O)[C@@]3(C)CC2)[C@H](O)[C@H](O)[C@H]1O
active: AC50 [1] 14.8 nM | AC50 [3] 0.0166 µM | AC50 [4] 18.6 nM | AC50 [6] 11.8 nM
-0.344: z-score [9, 17]
inactive: z-score [9, 16] 1.14 | remaining NAD [10] 10 nM

Cc1ncc(OC[C@@]2(c3cccc(F)c3)C[C@H]2C(=O)Nc2ccc(F)cn2)c(C)n1
inactive: outcome [1] | outcome [3] | outcome [4] | outcome [6] | outcome [7]

c1ccc2c(CN3CCNCC3)cccc2c1
inactive: outcome [1] | outcome [11] | outcome [3] | outcome [4] | outcome [5] | outcome [6]

NC(=O)[C@@H](CC1CC1)[C@@H](CCC(F)(F)F)C(=O)N[C@H]1N=C(c2ccccc2)c2cccc(F)c2NC1=O
inactive: outcome [1] | outcome [3] | outcome [4] | outcome [7]

C[C@H]1[C@H](O)[C@@H](C)/C=C/C=C/CC/C=C/C=C/C=C/C=C/[C@H](O[C@@H]2O[C@H](C)[C@@H](O)[C@H](N)[C@@H]2O)C[C@@H]2O[C@](O)(C[C@@H](O)[C@H](O)CC[C@@H](O)C[C@@H](O)C[C@@H](O)CC(=O)O[C@H]1C)C[C@H](O)[C@H]2C(=O)O
inactive: outcome [1] | outcome [3] | outcome [4] | outcome [6] | outcome [7]

O=C(Nc1ccncc1)C(=O)c1cn(Cc2ccc(Cl)cc2)c2ccccc12
inactive: outcome [5]
active: AC50 [1] 295 nM | AC50 [11] 296 nM | AC50 [3] 1.66 µM | AC50 [4] 148 nM | AC50 [6] 417 nM | IC50 [7] 0.372 µM

Cc1[nH]ncc1-c1cc2nc([C@@H]3CC4CCN3CC4)[nH]c(=O)c2s1
active: AC50 [1] 18600 nM | AC50 [4] 16600 nM | AC50 [6] 14800 nM | IC50 [7] 23.5 µM

O=c1[nH]c2ccc(Cl)cc2c(N[C@@H]2CN3CCC2CC3)c1-c1nc2ccccc2[nH]1
active: AC50 [1] 2630 nM | AC50 [11] 1870 nM | AC50 [2] 1.66 µM | AC50 [3] 3.32 µM | AC50 [4] 3720 nM | AC50 [6] 3320 nM | IC50 [7] 8.33 µM

COc1cc(C)[nH]c(=O)c1CNC(=O)c1c(C)n([C@H](C)C2CCN(CC(F)(F)F)CC2)c2ccccc12
inactive: outcome [1] | outcome [4] | outcome [6]

CC(N[C@H]1C[C@@H]1c1ccccc1)c1ccc2c(c1)OCCO2 (stereo partly specified)
inactive: outcome [1] | outcome [11] | outcome [3] | outcome [4] | outcome [6] | outcome [7]

O=S(=O)(F)Cc1ccccc1
0.553: z-score [9, 17]
0.551: fold change [8, 13]
10800: cell count [8, 15]
inactive: outcome [1] | outcome [11] | outcome [2] | outcome [3] | outcome [4] | outcome [5] | outcome [6] | outcome [7] | fold change [8, 12] 0.924 | z-score [9, 16] -0.358
9940: cell count [8, 14]

From PubChem BioAssay
